Our source for the percent growth values is the supplement of paper PMC5940239.

Values without a mark were called inactive.

The subject of the experiment is Madurella mycetomatis MM55. The experiment in a line: percent growth relative to solvent control; higher = less inhibition, active = 20 or less. The conditions noted are these: 100 µM; 7 days.
On to `NCCCC(N)(C(=O)O)C(F)F` (centres undefined), for which the percent growth is 133%.

`CC(C)(C)C(=O)N(CCCCCCN1C[C@H](O)[C@@H](O)[C@H](O)[C@H]1CO)C1CCCCCC1`: the percent growth is 86.6%. As for `CCC(Sc1nc2ccccc2o1)C(=O)Nc1nnc(C)s1` (centres undefined), the percent growth was 40.9%.

Take `Cc1[nH]c2cc(F)cc(F)c2c(=O)c1-c1ccc(Oc2ccc(OC(F)(F)F)cc2)cc1`: the percent growth is 95.7%. Consider `CCc1ccc(C(NCc2nc(N)nc(N(C)C)n2)C(C)C)cc1` (centres undefined), for which the percent growth is 49.1%. In the case of `CCCS(=O)(=O)N1CCC(CO)(Cc2ccccc2C(F)(F)F)CC1`, the percent growth was 37.4%. `C[C@H]1c2cccc(O)c2C(=O)C2=C(O)[C@]3(O)C(=O)C(C(N)=O)=C(O)[C@@H](N(C)C)[C@@H]3[C@@H](O)[C@@H]21`: the percent growth is 121%. In the case of `COc1ccc(Cl)cc1NC(=O)CN(C)C(=O)c1cnn(-c2ccccc2)n1` it was 30.8%.

For the compound `CCC(NC(=O)c1ccccc1NC(=O)c1ccc(C)cc1)C(=O)OC` (centres undefined), the percent growth was 98.3%.

In the case of `CCOC(=O)NC(=O)c1ccsc1NC(=O)c1nc2ccccc2s1`, the percent growth was 78.6%.

Regarding `O=C(Nc1cnc2ccccc2c1)c1cccc(-n2cnnn2)c1`, the percent growth is 94.2%. The result for `Cc1nnc(NC(=O)c2cn(-c3ccccc3)nc2-c2ccccc2C)o1` reads 92.6%.

For the compound `CC(C(=O)Nc1ccc2oc(-c3ccncc3)nc2c1)c1ccccc1` (centres undefined), the percent growth is 77%. The result for `CCn1ncc2c(NC3CCOCC3)c(CNC(=O)c3ccnn3C)c(C)nc21` reads 142%; that for `O=C(NCCN1CCCC1)c1cc(NCCCCN2CCC(F)(F)CC2)nc2ccc(Cl)cc12`, 61.8%. On to `Cc1cc(Cl)ccc1NC(=O)CCc1ccc(S(=O)(=O)NCC(C)C)cc1`, for which the percent growth was 91.1%. In the case of `Cc1ccc2cc(C3NC(=O)c4ccccc4N3)c(Cl)nc2c1` (centres undefined) it was 139%; in that of `CC[C@H](CO)NCCN[C@H](CC)CO`, 139%. The result for `CNc1snc(C)c1C(=O)NCCOc1ccc(OC)cc1` reads 92.2%; that for `O=C(CN1CCOCC1)Nc1ccc2ncnc(Nc3ccc(OCc4cccc(F)c4)c(Cl)c3)c2c1`, 79.4%.

`CC(C)(C)n1nc(Cc2cccc3ccccc23)c2c(N)ncnc21`: the percent growth was 69.6%. In the case of `CNc1cc(C)nc(C2CN(C(=O)c3n[nH]c4ccccc34)CCO2)c1` (centres undefined) it was 103%; in that of `COc1ccc(N(CCc2cccc(C)n2)C(C)=O)cc1`, 101%; in that of `Cc1cc(O)nc(-n2nc(C)cc2C)n1`, 66.4%.

For the compound `O=C(Nc1ccnc(-c2cccnc2)n1)c1cc(C(F)(F)F)cc(C(F)(F)F)c1`, the percent growth was 169%. In the case of `CC1=Nc2ccc(Cl)cc2C(c2ccccc2)N1CCNC(=O)CN(C)C` (centres undefined) it was 106%; in that of `Clc1ccc(-n2cc(COc3ccnc4ccccc34)nn2)cc1`, 63%. The result for `CN1CCN(S(=O)(=O)c2ccc(-c3ccc4c(Nc5ncc(Cl)cn5)ccnc4c3)cc2)CC1` reads 98.9%; that for `CCOc1ccccc1C(=O)Nc1cccc(-c2nc3ncccn3c2C)c1`, 97.2%; that for `Cc1noc(C)c1C(=O)N1CCCC(c2[nH]c3c(C)cccc3c2-c2ccncc2)C1` (centres undefined), 51.6%.

Consider `O=C(NC1CC1)c1ccc(CSCc2ccccc2Cl)o1`, for which the percent growth was 41.5%. Turning to `Clc1cccc(CO[C@H]2CCc3ccccc3[C@@H]2n2ccnn2)c1`, the percent growth is 64.8%. The result for `COc1ccc(C2=NCCN2)cc1-c1cn(-c2cccc(C3=NCCN3)c2)nn1` reads 94%; that for `CC(=O)NC[C@H]1CN(c2ccc(N3CCSCC3)c(F)c2)C(=O)O1`, 94.5%. In the case of `O=C(C1CCN(c2nnnn2-c2ccccc2)CC1)N1CCc2ccccc2C1` it was 56.4%; in that of `FC(F)(F)c1cccc(-c2nc3c(NCc4ccncc4)nccc3[nH]2)c1`, 72.4%; in that of `CC(Oc1cccc(Cl)c1)C(=O)Nc1ccc2oc(-c3ccncc3)nc2c1` (centres undefined), 51.2%. As for `CCCNC(=O)N1CCC2(CC1)CC(=O)c1cc(C)ccc1O2`, the percent growth is 102%. Regarding `OC[C@H]1O[C@@H](n2c3ccc(Cl)cc3c3c(-c4cc5ccccc5o4)ncnc32)C(O)[C@H]1O` (some centres undefined), the percent growth was 121%.
